Measured values: PubChem BioAssay

System: Sonic hedgehog protein (Shh)
Experiment: Sonic hedgehog microarray binding compounds – biochemical, small-molecule microarray, 635/667 nm fluorescence, primary screen (AID 1151);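 note: Shh protein binding to compounds spotted on small-molecule microarray slides; score combines spot fluorescence intensity with signal-to-noise across triplicate slides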
Conditions: 635 nm fluorescence, higher = more signal

Compound | composite z-score
CCN1C(=O)[C@@H]2[C@H]3C(=CC[C@@H]2C1=O)C1(OCCCO1)[C@H]1O[C@H]1[C@H]3O | 0.956
CCOC(=O)[C@H](Cc1ccccc1)NC(=O)CCC1CC(OC(=O)NCCc2ccc(F)cc2)CC2(CCCC(COC(=O)NCCc3ccccc3OC)O2)O1 (stereo partly specified) | 1.54
CCOC(=O)NN=C1C[C@@H](O)[C@@H](O)[C@@H]2[C@@H]3C(=O)N(c4cccc(Oc5ccccc5)c4)C(=O)[C@@H]3CC[C@H]12 | 0.206
CCCCC#C[C@@H]1C=C[C@H](Oc2ccc(C(=O)OC)cc2)[C@@H](COC(=O)OCC)O1 | 1.12
CCCNC(=O)OC[C@H]1O[C@H](CCON=C(C)CCN2CCc3nc(CC)c(CC)cc3C2)C=C[C@@H]1Oc1ccc(OC)cc1 | 0.391
CCC1=NOC(CCC2CC(OC(=O)NCc3cccc4c3OCO4)CC3(CCCC(COC(=O)NCCc4ccccc4OC)O3)O2)C1 (stereo unspecified) | 0.157
CO[C@@H]1COC(=O)CC=C[C@H](C)[C@H](OC)COC(=O)[C@H](C)NC(=O)CC=C[C@H]1C | 2.09
C#CCCCON=C1C[C@@H](O)[C@@H](O)[C@@H]2[C@@H]3C(=O)N(C(C)(C)C)C(=O)[C@@H]3CC[C@H]12 | -0.914
CCOC(=O)[C@H](Cc1ccccc1)NC(=O)CCC1CC(OC(=O)NCc2ccc3c(c2)OCO3)CC2(CCCC(COC(=O)NCCC(C)C)O2)O1 (stereo partly specified) | 1.74
COC(=O)CC=C[C@@H](C)[C@@H](C=NO[C@H](C)c1cn([C@H](CO)Cc2ccccc2)nn1)NS(=O)(=O)c1ccc(C)cc1 | 0.285
CCN1C(=O)[C@H]2[C@H]3[C@H](O)[C@H](O)CC(=O)[C@@H]3CC[C@H]2C1=O | 0.694
